These results are taken from PubChem BioAssay AID1446 (The Scripps Research Institute Molecular Screening Center, 2008).

The term inhibition denotes the change of the read-out against control, counted positive when it falls.

The structures appear in SMILES notation. Where “and” joins values, the source holds several entries; their conditions need not be identical. Equal values may be shown once. The whole screen tested about 220,000 compounds, of which about 2,400 (1.1%) were called active. Many of the other results were omitted from the sample, so actives are more common in it than they were. Unmarked numbers belong to inactive results.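 Rule for the calls: active = inhibition above the campaign mean plus 3 SD over all tested compounds (cut at about 24% in these data); inactive = the rest.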

The nature of this assay: viability loss in Ba/F3 EpoR-JAK2V617F cells – cell-based, luminescence, JAK2V617F inhibitor project, primary screen (AID 1446).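 Note: cytokine-independent growth of Ba/F3 cells driven by EpoR plus mutant JAK2; 0% = DMSO-treated cells and 100% = JAK inhibitor I control.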 Conditions: ATP luminescence, at 5.6 µM, stronger effect = higher value.
In the case of `CC(=O)Nc1ccc(S(=O)(=O)Oc2ccc(/C=N/N=C3/NC(=O)C(CC(=O)O)S3)cc2)cc1` (configuration not stated), the inhibition was 1.79%. In the case of `CCCc1nc2ccccc2c(=O)n1NC(=O)c1c(O)c2ccccc2[nH]c1=O` it was 6.3%; in that of `CC1C(=O)NC(=O)C1c1ccccc1` (configuration not stated), -4.47%.

For `CCOC(=O)c1ccc(N=C2SC(C(=O)NC)CC(=O)N2CCc2ccccc2)cc1` (configuration not stated), the inhibition was 1.63%. In the case of `O=C(CC(c1ccccc1)c1cc(Cl)ccc1O)NCCN1CCOCC1` (configuration not stated), the inhibition was -3.6%. Under `CC(=O)c1ccc(Oc2cc(C)nc(-n3nc(C)cc3C)n2)cc1` stands 64.7% (active); under `C/[N+]([O-])=C\c1ccc([N+](=O)[O-])o1`, -0.25%. As to `CCOc1cc(C(=O)N2CCc3cc(OC)c(OC)cc3C2)ccc1OC(F)F`, the inhibition is 82.7% (active). Under `CN(Cc1ccccc1)C(=O)CCc1ccccc1` stands -4.97%. Under `Cn1c(-c2ccccc2)c[n+]2c1CCCCC2` stands -3.91%. In the case of `CC1=C/C(=N\S(=O)(=O)c2ccccc2)C(C(C)C)=CC1=O` it was -3.55%; in that of `COc1ccc(C2=NOC(C(=O)NCc3ccco3)C2)cc1OC` (configuration not stated), 56.5% (active); in that of `COc1ccc(OCCC(=O)c2ccc(OC)cc2)cc1`, -0.79%. Regarding `CCN(C(=O)COC(=O)c1cc(NS(=O)(=O)c2ccc(Cl)c([N+](=O)[O-])c2)ccc1O)C1CCCCC1`, the inhibition was -2.87%.

Turning to `CNCC(O)CN1CCN(c2ccccc2OC)CC1` (configuration not stated), the inhibition is -2.42%. For the compound `CCCOC(=O)c1[nH]c2c(c1C)C(=O)CC(c1cc(OC)c(OC)c(OC)c1)C2` (configuration not stated), the inhibition is 17.1%. In the case of `O=C(CCl)N(Cc1cccc([N+](=O)[O-])c1)c1cccc(Cl)c1` it was 84.1% (active). Under `CC1CCCCN1S(=O)(=O)c1ccc(S(=O)(=O)N(CC(=O)Nc2ccccc2)Cc2cccs2)cc1` (configuration not stated) stands -2.37%; under `Cc1ccc(C(=O)C[n+]2cc(-c3ccccc3)n3c2CCCCC3)cc1`, 69.4% (active) and 87.4% (active); under `COc1cc(OC)c(C(=O)NC2CCCCCC2)cc1OC`, 99.6% (active). In the case of `Oc1ccc(/C=N/Nc2ccc(C(F)(F)F)cn2)cc1O` it was 72% (active).

As for `COC(=O)c1cc2c(ccn2C)n1C`, the inhibition is -1.58%.
